Laboratory results published in PubChem BioAssay (Tox21).
Inconclusive results are not listed. The source made the active and inactive calls. Unless noted, calls come from the whole dose curve; as a rule, active = well fitted curve in the direction sought with a large enough effect in the repeat runs; inconclusive = weak or mixed curves; inactive = no such curve, though single readings can be large; an effect the other way counts as inactive or inconclusive.

Legend:
[1] = qHTS assay for small molecule agonists of the p53 signaling pathway (AID 651631; calls by dose curve; note: nearly all actives have a fitted effect of over 15% in size)
In short: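 p53RE-bla HCT-116 cells; compounds 16 h, 37 °C; LiveBLAzer B/G FRET substrate 2 h RT; fluorescence intensity read-out, qHTS format.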

[2] = qHTS assay for small molecules that induce genotoxicity in human embryonic kidney cells expressing luciferase-tagged ATAD5 (AID 651632); note: nearly all actives have a fitted effect of over 15% in size
In short: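 A rise in luciferase signal from ATAD5-tagged HEK293T cells marks genetic stress. Cells were exposed to compounds for 16 hr at 37C, 5% CO2, then luciferase was quantified after a 30 min room-temperature incubation with Amplite.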

[3] = qHTS assay for small molecule agonists of the p53 signaling pathway - cell viability (AID 651633; calls by dose curve;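 note: p53RE-bla HCT reporter cells with a stable beta-lactamase p53 reporter; series mostly up to about 83 µM; nearly all actives have a fitted effect of over 30% in size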)
In short: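 p53RE-bla cells, seeded at 4,000 per well and rested 5 h at 37 C/5% CO2, received compounds in DMSO for 16 h at 37 C. CellTiter-Glo was then added, and luminescence was read after 30 min at room temperature to gauge cytotoxicity.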

[4] = qHTS assay for small molecules that induce genotoxicity in human embryonic kidney cells expressing luciferase-tagged ATAD5 - cell viability (AID 651634; calls by dose curve; note: nearly all actives have a fitted effect of over 25% in size)
In short: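 Cytotoxicity counter-readout: after 15.5 hr compound treatment at 37C, live-cell protease activity in ATAD5-luciferase HEK293T cells measured by CellTiter-Fluor fluorescence, 30 min development at 37C.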

[5] = qHTS assay for small molecule disruptors of the mitochondrial membrane potential - cell viability (AID 720634; calls by dose curve;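 note: human HepG2 liver cancer cells; series mostly up to about 83 µM; nearly all actives have a fitted effect of over 20% in size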)
In short: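 Cytotoxicity was quantified from ATP content by CellTiter-Glo luminescence in the same wells as the MMP dye read-out. HepG2 (2,000 cells/well) were plated overnight and exposed to compounds for 1 hr at 37 C.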

[6] = qHTS assay to test for compound auto fluorescence at 590 nm (red) in HepG2 cells (AID 720674)
In short: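 Compound auto-fluorescence is scored relative to Rose Bengal sodium, measured at 540/590 nm in live HepG2 cultures after 1 hr compound contact (37 C, 5% CO2).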

[7] = qHTS assay to test for compound auto fluorescence at 535 nm (green) in HepG2 cells (AID 720675)
[8] = qHTS assay to test for compound auto fluorescence at 460 nm (blue) in HEK293 cells (AID 720678)
In short: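 Intrinsic compound fluorescence is recorded in live HEK293 cultures after overnight incubation at 37C, 5% CO2, using excitation 405 nm and emission 460 nm. Values are referenced to triamterene.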

[9] = qHTS assay to test for compound auto fluorescence at 535 nm (green) in HEK293 cells (AID 720680)
[10] = qHTS assay to test for compound auto fluorescence at 460 nm (blue) in HEK293 cell free culture (AID 720681)
In short: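 Test compounds were pinned into cell-free culture medium (DMEM with 10% FBS) and fluorescence was read directly at Ex/Em 405/460 nm. Signals were expressed as fluorescence equivalents of triamterene, with DMSO vehicle as control.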

[11] = qHTS assay to test for compound auto fluorescence at 535 nm (green) in HEK293 cell free culture (AID 720682)
In short: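 Cell-free medium (DMEM, 10% FBS) receives compound or DMSO by pintool. Plate read directly at Ex 485/Em 535 nm. Signal converted to fluorescein equivalency.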

[12] = qHTS assay to test for compound auto fluorescence at 590 nm (red) in HEK293 cell free culture (AID 720683)
In short: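 Tox21 10K library compounds were pinned into cell-free DMEM with 10% FBS and fluorescence was read at excitation 540 nm. Activity is expressed as Rose Bengal sodium equivalency.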

[13] = qHTS assay to test for compound auto fluorescence at 590 nm (red) in HepG2 cell free culture (AID 720684)
In short: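 Ex 540 / Em 590 nm read of compound in cell-free MEM (10% FBS). Rose Bengal sodium reference.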

[14] = qHTS assay to test for compound auto fluorescence at 460 nm (blue) in HepG2 cell free culture (AID 720685)
In short: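 Cell-free plates of MEM plus 10% FBS received 23 nL compound or DMSO vehicle; blue-channel (405/460 nm) intensity scored against triamterene as reference fluorophore.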

[15] = qHTS assay to test for compound auto fluorescence at 535 nm (green) in HepG2 cell free culture (AID 720686)
[16] = qHTS assay to test for compound auto fluorescence at 460 nm (blue) in HepG2 cells (AID 720687)
In short: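 Cells (2,000/well in MEM with 10% FBS) attached overnight at 37 C, then were exposed to compound or DMSO for 1 hr at 37 C, 5% CO2. Fluorescence read at Ex/Em 405/460 nm, expressed as triamterene-equivalent signal.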

[17] = qHTS assay to test for compound auto fluorescence at 590 nm (red) in HEK293 cells (AID 720679)
In short: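 Red autofluorescence, HEK293 cells: 2,000 cells/well; attach 4-5 hr 37C; add 23 nL cpd or DMSO; incubate o/n 37C 5% CO2; read Ex540/Em590; Rose Bengal sodium reference.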

[18] = target: Glucocorticoid receptor (Homo sapiens) (UniProt P04150); experiment: qHTS assay to identify small molecule agonists of the glucocorticoid receptor (GR) signaling pathway (AID 720691; active = well fitted activation curve with a large enough effect in the signal ratio in the repeat runs, not every such curve was filed as active; the % refers to the signal ratio)
In short: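 Agonist-mode qHTS in HeLa cells stably expressing a glucocorticoid-response-element beta-lactamase reporter. Fluorescence intensity read with FRET substrate (2 h, room temperature) after 18 h compound treatment at 37 C.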

[19] = target: Glucocorticoid receptor (Homo sapiens) (UniProt P04150); experiment: qHTS assay to identify small molecule antagonists of the glucocorticoid receptor (GR) signaling pathway (AID 720692; active = well fitted inhibition curve with a large enough effect in the signal ratio in the repeat runs, not every such curve was filed as active; the % refers to the signal ratio)
In short: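 Inhibition of dexamethasone-driven (5 nM final) beta-lactamase expression was measured in GRE-reporter HeLa cells over 18 h at 37C. Fluorescence was read after 2 h with the B/G FRET substrate at room temperature.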
% is set by controls: 0 for no effect and ±100 for the full control effect.

Sequence of Glucocorticoid receptor (Homo sapiens) (P04150 whole entry, looked up): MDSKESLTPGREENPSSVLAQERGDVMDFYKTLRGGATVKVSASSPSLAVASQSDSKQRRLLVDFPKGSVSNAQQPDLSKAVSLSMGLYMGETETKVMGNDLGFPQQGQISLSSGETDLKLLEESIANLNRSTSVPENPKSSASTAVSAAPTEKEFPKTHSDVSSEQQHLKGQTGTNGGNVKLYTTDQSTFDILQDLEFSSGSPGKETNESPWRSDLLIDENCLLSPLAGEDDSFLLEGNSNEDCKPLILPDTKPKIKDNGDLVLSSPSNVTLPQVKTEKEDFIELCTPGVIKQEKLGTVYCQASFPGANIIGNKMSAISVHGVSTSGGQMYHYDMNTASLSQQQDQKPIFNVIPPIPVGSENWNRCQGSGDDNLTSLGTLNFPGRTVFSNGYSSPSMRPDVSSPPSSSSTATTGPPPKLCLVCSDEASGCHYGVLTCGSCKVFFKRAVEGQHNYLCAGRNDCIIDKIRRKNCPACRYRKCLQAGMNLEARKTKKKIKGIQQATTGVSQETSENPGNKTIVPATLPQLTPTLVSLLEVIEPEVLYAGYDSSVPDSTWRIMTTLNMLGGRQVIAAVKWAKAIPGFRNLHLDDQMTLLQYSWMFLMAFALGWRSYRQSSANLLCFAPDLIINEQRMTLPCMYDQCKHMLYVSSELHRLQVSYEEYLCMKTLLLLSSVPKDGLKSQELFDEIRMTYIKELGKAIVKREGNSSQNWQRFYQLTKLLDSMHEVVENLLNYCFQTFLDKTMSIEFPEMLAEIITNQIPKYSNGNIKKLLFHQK

Cc1cc(C)c(C)c(C)c1
inactive: Potency [1] | Potency [2] | outcome [3] | outcome [4] | outcome [5] | outcome [6] | outcome [7] | outcome [8] | outcome [9] | outcome [10] | outcome [11] | outcome [12] | outcome [13] | outcome [14] | outcome [15] | outcome [16]

O=c1[nH]c(=O)c2cn[nH]c2[nH]1
inactive: Potency [1] | Potency [2] | outcome [3] | outcome [4] | outcome [5] | outcome [6] | outcome [7] | outcome [8] | outcome [17] | outcome [9] | outcome [10] | outcome [11] | outcome [12] | outcome [13] | outcome [14] | outcome [15] | outcome [16] | Potency [18] | outcome [19]

CC(C)=CCC/C(C)=C\C#N
inactive: Potency [1] | Potency [2] | outcome [3] | outcome [4] | outcome [5] | outcome [6] | outcome [7] | outcome [8] | outcome [9] | outcome [10] | outcome [11] | outcome [12] | outcome [13] | outcome [14] | outcome [15] | outcome [16] | Potency [18]

CN(C)c1cc(NC(=O)CNC(C)(C)C)c(O)c2c1C[C@H]1C[C@H]3[C@H](N(C)C)C(=O)C(C(N)=O)=C(O)[C@@]3(O)C(=O)C1=C2O
inactive: Potency [1] | Potency [2] | outcome [3] | outcome [4] | outcome [5] | outcome [6] | outcome [7] | outcome [8] | outcome [17] | outcome [9] | outcome [10] | outcome [11] | outcome [12] | outcome [13] | outcome [14] | outcome [15] | outcome [16]

C=CC(=O)OCC[N+](C)(C)C
inactive: Potency [1] | Potency [2] | outcome [3] | outcome [4] | outcome [5] | outcome [6] | outcome [7] | outcome [8] | outcome [17] | outcome [9] | outcome [10] | outcome [11] | outcome [12] | outcome [13] | outcome [14] | outcome [15] | outcome [16]

Nc1ccc(C(=O)NCC(=O)O)cc1
inactive: Potency [1] | Potency [2] | outcome [3] | outcome [4] | outcome [5] | fluorescence, relative to Rose Bengal [6] 0.477% [at 18.6 µM] | fluorescence, % of fluorescein control [7] 0.0596% [at 18.6 µM] | fluorescence, % of triamterene [8] -0.0255% [at 18.6 µM] | fluorescence, % of fluorescent control [17] -0.524% [at 18.6 µM] | fluorescence, % of fluorescein [9] -0.0255% [at 18.6 µM] | fluorescence, % of fluorescent control [10] 0.0205% [at 18.6 µM] | activity change [11] -0.0258% [at 18.6 µM] | fluorescence, % of fluorescent control [12] -0.0926% [at 18.6 µM] | fluorescence, % of Rose Bengal [13] -0.0233% [at 18.6 µM] | fluorescence, % of fluorescent control [14] -0.124% [at 18.6 µM] | fluorescence, % of fluorescein control [15] 0.0021% [at 18.6 µM] | fluorescence, % of fluorescent control [16] -0.0546% [at 18.6 µM] | Potency [18] | outcome [19]

CCC(C)(C)C
inactive: Potency [1] | Potency [2] | outcome [3] | outcome [4] | outcome [5] | outcome [6] | outcome [7] | outcome [8] | outcome [9] | outcome [10] | outcome [11] | outcome [12] | outcome [13] | outcome [14] | outcome [15] | outcome [16] | Potency [18]

O=C1c2ccccc2C(=O)N1CO
inactive: Potency [1] | Potency [2] | outcome [3] | outcome [4] | outcome [5] | outcome [6] | outcome [7] | outcome [8] | outcome [17] | outcome [9] | outcome [10] | outcome [11] | outcome [12] | outcome [13] | outcome [14] | outcome [15] | outcome [16] | Potency [18] | outcome [19]

CC(C)(C)NCC(O)COc1cccc2c1CCC(=O)N2 (configuration not stated)
inactive: Potency [1] | Potency [2] | outcome [3] | outcome [4] | outcome [5] | fluorescence, relative to Rose Bengal [6] -0.0368% [at 18.6 µM] | fluorescence, % of fluorescein control [7] -0.225% [at 18.6 µM] | fluorescence, % of triamterene [8] 0.0079% [at 18.6 µM] | fluorescence, % of fluorescein [9] 0.0295% [at 18.6 µM] | fluorescence, % of fluorescent control [10] 0.183% [at 18.6 µM] | activity change [11] -0.0136% [at 18.6 µM] | fluorescence, % of fluorescent control [12] -0.0457% [at 18.6 µM] | fluorescence, % of Rose Bengal [13] -0.307% [at 18.6 µM] | fluorescence, % of fluorescent control [14] -0.0069% [at 18.6 µM] | fluorescence, % of fluorescein control [15] -0.0625% [at 18.6 µM] | fluorescence, % of fluorescent control [16] 0.113% [at 18.6 µM] | Potency [18] | outcome [19]

O=C[C@@H](O)[C@H](O)[C@H](O)CO
inactive: Potency [1] | Potency [2] | outcome [3] | outcome [4] | outcome [5] | outcome [6] | outcome [7] | outcome [8] | outcome [17] | outcome [9] | outcome [10] | outcome [11] | outcome [12] | outcome [13] | outcome [14] | outcome [15] | outcome [16]

CCCCCCCCCCCBr
inactive: Potency [1] | Potency [2] | outcome [3] | outcome [4] | outcome [5] | outcome [6] | outcome [7] | outcome [8] | outcome [9] | outcome [10] | outcome [11] | outcome [12] | outcome [13] | outcome [14] | outcome [15] | outcome [16] | Potency [18] | outcome [19]

COc1cc2nc(N3CCN(C(=O)C4CCCO4)CC3)nc(N)c2cc1OC (configuration not stated)
inactive: Potency [1] | Potency [2] | outcome [3] | outcome [4] | outcome [5] | outcome [6] | outcome [7] | outcome [8] | outcome [17] | outcome [9] | outcome [10] | outcome [11] | outcome [12] | outcome [14] | outcome [15] | outcome [16] | Potency [18] | outcome [19]
